“And” between values parts separate entries of the source, which are not always exact repeats. Equal values may be shown once. The campaign covered roughly 5,500 compounds. About 2,000 (36%) were called active. Not shown: some 18% with an inconclusive outcome. Rule as the data show it: active = normalized growth mostly below about 0.91 (no sharp cut-off); inconclusive = no clear call, values can overlap the other calls; inactive = mostly above about 0.92. The list shows a part of the results.
Assay: chemical genetic growth profiling, strain panel (AID 1159580);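 also: tested at 20 µM; growth read once vehicle control cultures reached saturation at 30 °C; 1 = growth at the plate median or of vehicle wells; lower values mean less growth of the strain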
Conditions: S. cerevisiae deletion strains, growth OD

Measured: normalized growth

O=c1c(-c2ccc(O)cc2)coc2cc(O)ccc12
inactive: locus YAL013W, strain DEP1, hits give low values 0.964 | locus YAL021C, strain ccr4, hits give low values 0.996 | locus YAL026C, strain drs2, hits give low values 0.983 | locus YAL030W, strain snc1, hits give low values 0.989 | locus YAL040C, strain CLN3, hits give low values 1.01 | locus YBL061C, strain skt5, hits give low values 0.983 | locus YBR009C, strain hhf1, hits give low values 0.97 | locus YBR021W, strain FUR4, hits give low values 0.924 | locus YBR023C, strain chs3, hits give low values 0.978 | locus YBR171W, strain sec66, hits give low values 0.969 | locus YBR229C, strain ROT2, hits give low values 1.01 | locus YBR231C, strain swc5, hits give low values 0.986 | locus YBR279W, strain paf1, hits give low values 0.999 | locus YCL011C, strain gbp2, hits give low values 0.98 | locus YCL016C, strain dcc1, hits give low values 0.977 | locus YCL029C, strain bik1, hits give low values 0.983 | locus YCL061C, strain MRC1 (second series), hits give low values 1.01 | locus YCL061C, strain MRC1, hits give low values 0.975 | locus YCL069W, strain vba3, hits give low values 0.995 | locus YCR088W, strain abp1, hits give low values 0.987 | locus YDL005C, strain med2, hits give low values 0.976 | locus YDL035C, strain GPR1, hits give low values 1.01 | locus YDL040C, strain nat1, hits give low values 0.987 | locus YDL074C, strain BRE1, hits give low values 0.97 | locus YDL101C, strain DUN1, hits give low values 1.01 | locus YDL134C, strain PPH21, hits give low values 1 | locus YDL185W, strain tfp1, hits give low values 0.987 | locus YDL192W, strain arf1, hits give low values 1.01 | locus YDR001C, strain nth1, hits give low values 0.984 | locus YDR069C, strain doa4, hits give low values 0.985 | locus YDR101C, strain arx1, hits give low values 0.964 | locus YDR137W, strain rgp1, hits give low values 1 | locus YDR150W, strain NUM1, hits give low values 0.984 | locus YDR159W, strain sac3, hits give low values 0.974 | locus YDR162C, strain NBP2, hits give low values 1 | locus YDR195W, strain ref2 1.04 | locus YDR297W, strain sur2, hits give low values 0.978 | locus YDR318W, strain mcm21, hits give low values 0.99 | locus YDR334W, strain swr1, hits give low values 1 | locus YDR335W, strain msn5, hits give low values 0.992 | locus YDR363W, strain ESC2, hits give low values 1.01 | locus YDR388W, hits give low values 0.98 | locus YDR392W, strain spt3, hits give low values 0.849 | locus YDR502C, strain sam2, hits give low values 0.951 | locus YEL003W, strain gim4, hits give low values 0.989 | locus YEL037C, strain rad23, hits give low values 0.985 | locus YEL061C, strain CIN8 (second series), hits give low values 0.996 | locus YEL061C, strain CIN8, hits give low values 1.01 | locus YER002W, strain NOP16, hits give low values 0.992 | locus YER015W, strain faa2, hits give low values 0.993 | locus YER016W, strain bim1, hits give low values 0.982 | locus YER110C, hits give low values 0.974 | locus YER111C, strain swi4, hits give low values 0.98 | locus YER155C, strain BEM2 (second series), hits give low values 0.972 | locus YER155C, strain BEM2, hits give low values 0.992 | locus YER167W, strain BCK2, hits give low values 1 | locus YFR010W, strain ubp6, hits give low values 0.982 | locus YGL078C, strain dbp3, hits give low values 0.977 | locus YGL086W, strain mad1, hits give low values 0.969 | locus YGL167C, strain pmr1, hits give low values 0.981 | locus YGL173C, strain kem1, hits give low values 0.971 | locus YGL227W, strain vid30, hits give low values 0.984 | locus YGL240W, strain doc1, hits give low values 0.958 | locus YGL248W, strain PDE1, hits give low values 1.01 | locus YGL253W, strain hxk2, hits give low values 0.956 | locus YGR078C, strain PAC10, hits give low values 0.965 and 1.01 | locus YGR135W, strain pre9, hits give low values 0.957 | locus YGR229C, strain SMI1, hits give low values 0.974 | locus YGR252W, strain gcn5, hits give low values 0.825 | locus YHR013C, strain ard1, hits give low values 0.959 | locus YHR027C, strain rpn1, hits give low values 0.995 | locus YHR030C, strain SLT2, hits give low values 1.01 and 1.02 | locus YHR079C, strain IRE1 (second series), hits give low values 0.993 | locus YHR079C, strain IRE1, hits give low values 0.999 | locus YHR094C, strain hxt1, hits give low values 0.99 | locus YHR129C, strain ARP1, hits give low values 1.01 | locus YHR142W, strain chs7, hits give low values 0.943 | locus YHR200W, strain rpn10, hits give low values 0.979 | locus YIL066C, strain RNR3, hits give low values 1.02 | locus YIL073C, strain SPO22, hits give low values 0.951 | locus YIL125W, strain kgd1, hits give low values 0.988 | locus YIR030C, strain dcg1, hits give low values 0.978 | locus YJL092W, strain hpr5, hits give low values 0.981 | locus YJL095W, strain BCK1 (second series), hits give low values 0.98 | locus YJL095W, strain BCK1, hits give low values 0.977 and 1.03 | locus YJL115W, strain asf1, hits give low values 0.994 | locus YJL129C, strain trk1, hits give low values 0.969 | locus YJL134W, strain LCB3, hits give low values 1.01 | locus YJL154C, strain vps35, hits give low values 0.986 | locus YJL164C, strain tpk1, hits give low values 0.966 | locus YJL166W, strain qcr8, hits give low values 0.963 | locus YJL168C, strain set2, hits give low values 0.99 | locus YJL187C, strain SWE1 (second series), hits give low values 0.987 | locus YJL187C, strain SWE1, hits give low values 0.984 | locus YJR043C, strain POL32, hits give low values 0.994 | locus YJR066W, strain TOR1, hits give low values 0.989 | locus YKL009W, strain mrt4, hits give low values 0.951 | locus YKL068W, hits give low values 1 | locus YKL085W, strain MDH1 (second series), hits give low values 1.01 | locus YKL085W, strain MDH1, hits give low values 1.01 | locus YKL160W, strain elf1, hits give low values 0.971 | locus YKR001C, strain vps1, hits give low values 0.963 | locus YKR026C, strain gcn3, hits give low values 0.976 | locus YKR091W, strain srl3, hits give low values 0.982 | locus YLL001W, strain dnm1, hits give low values 0.945 | locus YLL026W, hits give low values 0.976 | locus YLL041C, strain sdh2, hits give low values 0.986 | locus YLR027C, strain aat2, hits give low values 0.973 | locus YLR039C, strain RIC1, hits give low values 1.05 | locus YLR058C, strain SHM2, hits give low values 1 | locus YLR102C, strain apc9, hits give low values 0.998 | locus YLR113W, strain HOG1, hits give low values 0.933 | locus YLR221C, strain rsa3, hits give low values 0.953 | locus YLR258W, strain gsy2, hits give low values 0.978 | locus YLR262C, strain YPT6 (second series), hits give low values 0.969 | locus YLR262C, strain YPT6, hits give low values 1.09 | locus YLR268W, strain sec22, hits give low values 0.949 | locus YLR320W, strain mms22, hits give low values 0.939 | locus YLR330W, strain CHS5, hits give low values 1 | locus YLR342W, strain FKS1 (second series), hits give low values 0.997 | locus YLR342W, strain FKS1, hits give low values 0.987 | locus YLR357W, strain rsc2, hits give low values 0.941 | locus YLR370C, strain arc18, hits give low values 0.982 | locus YLR371W, strain rom2, hits give low values 0.985 | locus YLR384C, strain iki3, hits give low values 1 | locus YLR418C, strain cdc73, hits give low values 0.888 | locus YML016C, strain PPZ1, hits give low values 1.02 | locus YML032C, strain rad52, hits give low values 0.977 | locus YML120C, strain ndi1, hits give low values 0.991 | locus YML124C, strain tub3, hits give low values 0.98 | locus YMR058W, strain fet3, hits give low values 0.981 | locus YMR078C, strain ctf18, hits give low values 0.979 | locus YMR125W, strain sto1, hits give low values 0.99 | locus YMR129W, hits give low values 0.989 | locus YMR205C, strain PFK2, hits give low values 0.957 | locus YMR223W, strain ubp8, hits give low values 0.978 | locus YMR231W, strain pep5, hits give low values 0.992 | locus YMR307W, strain GAS1, hits give low values 0.951 and 1.01 | locus YNL067W, strain RPL9B, hits give low values 0.966 | locus YNL071W, strain lat1, hits give low values 0.979 | locus YNL128W, strain TEP1, hits give low values 1 | locus YNL153C, strain GIM3, hits give low values 0.982 and 1.04 | locus YNL175C, strain NOP13, hits give low values 0.994 | locus YNL183C, strain NPR1, hits give low values 0.993 | locus YNL197C, strain WHI3, hits give low values 0.979 | locus YNL209W, strain ssb2, hits give low values 0.99 | locus YNL224C, strain SQS1, hits give low values 1 | locus YNL233W, strain BNI4, hits give low values 0.966 | locus YNL248C, strain rpa49, hits give low values 0.97 | locus YNL250W, strain rad50, hits give low values 1.01 | locus YNL271C, strain bni1, hits give low values 0.985 | locus YNL298W, strain CLA4, hits give low values 0.997 | locus YNL307C, strain MCK1, hits give low values 0.97 | locus YNL322C, strain KRE1 (second series), hits give low values 0.966 | locus YNL322C, strain KRE1, hits give low values 1 | locus YNR049C, strain mso1, hits give low values 0.985 | locus YNR052C, strain pop2, hits give low values 0.988 | locus YOL006C, strain TOP1, hits give low values 0.931 | locus YOL012C, strain htz1 0.695 | locus YOL147C, strain pex11, hits give low values 0.982 | locus YOR001W, strain rrp6, hits give low values 1 | locus YOR061W, strain CKA2, hits give low values 1.02 | locus YOR069W, strain VPS5, hits give low values 1.01 | locus YOR070C, strain gyp1, hits give low values 0.982 | locus YOR080W, strain dia2, hits give low values 0.98 | locus YOR083W, strain WHI5 (second series), hits give low values 1.05 | locus YOR083W, strain WHI5, hits give low values 0.945 | locus YOR106W, strain vam3, hits give low values 0.954 | locus YOR136W, strain idh2, hits give low values 0.97 | locus YOR144C, strain elg1, hits give low values 0.985 | locus YOR184W, strain ser1, hits give low values 0.935 | locus YOR231W, strain MKK1, hits give low values 1.03 | locus YOR265W, strain rbl2, hits give low values 0.985 | locus YOR270C, strain vph1, hits give low values 0.913 | locus YOR290C, strain snf2, hits give low values 0.902 | locus YOR316C, strain cot1, hits give low values 0.986 | locus YPL051W, strain arl3, hits give low values 0.988 | locus YPL055C, strain LGE1, hits give low values 0.958 | locus YPL078C, strain atp4, hits give low values 0.956 | locus YPL106C, strain sse1, hits give low values 0.935 | locus YPL240C, strain hsp82, hits give low values 1 | locus YPL241C, strain CIN2, hits give low values 1 | locus YPL256C, strain CLN2, hits give low values 0.992 | locus YPR119W, strain clb2, hits give low values 0.984 | locus YPR141C, strain kar3, hits give low values 0.997 | locus YPR163C, strain tif3, hits give low values 0.982 | locus YPR167C, strain met16, hits give low values 0.984 | strain wtn01, hits give low values 0.953

From PubChem BioAssay AID1159580 (chemical genetic matrix, 2015)
